Several values for one entry are separate records, joined by “and”; a condition that tells them apart may be missing. Identical values can stand only once. Inconclusive results are not listed. Some structures have more than one record in an assay (separate samples or runs), and their calls can disagree. Activity calls are given as the source filed them. Rule for the calls, unless noted: active = hit-call score of the fitted dose curve at least 0.9, where 1 is the maximum; inactive = score below 0.9.
What was measured:
[1] = molecular target: Estrogen receptor (Homo sapiens) (UniProt P03372); assay: CCTE_Deisenroth_AIME_384WELL_LUC_Inactive: CCTE's 384-well Estrogen Receptor Transactivation Assay without AIME metabolic competence (ERTA luciferase; metabolism negative), Deisenroth Lab (AID 2284038; active = hit-call score of the fitted dose curve at least 0.9, where 1 is the maximum;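 note: VM7Luc4E2 breast cells given medium preincubated 2 h with S9-free microspheres; hits raise estrogen receptor luciferase signal so potencies reflect agonists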)
Procedure, shortened: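 Chemicals (10-point series, 0.002 - 200 uM) were incubated 2 hours with alginate-water microsphere lids lacking S9, then the conditioned medium was transferred to VM7Luc4E2 breast cells for 24 hour. Luciferase induction was read by bioluminescence, fitted upward relative to 17beta-estradiol.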

[2] = molecular target: Estrogen receptor (Homo sapiens) (UniProt P03372); assay: CCTE_Deisenroth_AIME_384WELL_LUC_Shift: CCTE's 384-well Estrogen Receptor Transactivation Assay with AIME metabolic competence data shift (ERTA luciferase; difference in metabolism positive and negative), Deisenroth Lab (AID 2284041);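 note: shift is response with S9 minus without S9 so positive means metabolism raised ER signal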
Procedure, shortened: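 Here, parent compounds undergo 2 h phase I metabolism by PB/BNF-induced rat S9 before 24 h transactivation in VM7Luc4E2 cells; the curve models S9-positive minus S9-negative response over a 10-point series.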

[3] = CCTE_Deisenroth_AIME_384WELL_CTox_Inactive: Cytotoxicity Assessment (CTOX) in CCTE's 384-well Estrogen Receptor Transactivation Assay without AIME metabolic competence (metabolism negative), Deisenroth Lab (AID 2284039; active = hit-call score of the fitted dose curve at least 0.9, where 1 is the maximum;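 note: cell viability via live-cell protease substrate cleaved to fluorescent probe; cells exposed 24 h to medium preincubated 2 h with alginate-water beads without S9; loss of fluorescence signal means loss of viability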)
Procedure, shortened: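 Fluorescent protease-substrate viability readout after 24 h exposure of VM7Luc4E2 cells to conditioned medium. Chemicals (0.002–200 uM) first sat 2 h over alginate-water beads, no S9. Data fitted bidirectionally, loss of signal meaning viability loss.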

[4] = CCTE_Shafer_MEA_dev_burst_rate: CCTE's Neural Network Formation Assay for Burst Rate, Shafer Lab (AID 2284042);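 for AC50: potency for loss of burst rate below DMSO control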
Procedure, shortened: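 Exposure ran continuously over 12 days of network development in rat cortical cultures, with compound refreshed during full media changes on DIV 5 and 9. Single-electrode bursts per recording time, well-mean over active electrodes, trapezoidal AUC across days 5–12, fitted downward relative to DMSO.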

[5] = CCTE_Shafer_MEA_dev_bursting_electrodes_number: CCTE's Neural Network Formation Assay for Number of Bursting Electrodes, Shafer Lab (AID 2284043; active = hit-call score of the fitted dose curve at least 0.9, where 1 is the maximum;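 for AC50: potency is for loss of bursting electrodes relative to DMSO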)
Procedure, shortened: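 Primary rat cortical neurons were cultured on PEI-coated 48-well MEA plates (16 electrodes/well) and exposed from plating through day 12, with compound renewed at feeds on DIV 5 and 9. Electrodes bursting ≥1 per 2 min were counted on DIV 5, 7, 9, 12; trapezoidal AUC taken.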

[6] = CCTE_Shafer_MEA_dev_per_burst_interspike_interval: CCTE's Neural Network Formation Assay for Burst Interspike Interval, Shafer Lab (AID 2284044);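 note: mean spike spacing inside bursts as AUC over recordings on days 5 7 9 12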;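 for AC50: potency for a decrease of within-burst interspike interval below DMSO level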
Procedure, shortened: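 Primary rat cortical neurons on 48-well MEA plates, exposed from day 0 through day 12, treatment renewed at DIV 5 and 9. Within-burst interspike interval recorded days 5, 7, 9, 12, well-averaged, summarised as AUC; negative fit versus DMSO.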

[7] = CCTE_Shafer_MEA_dev_interburst_interval_mean: CCTE's Neural Network Formation Assay for Mean Interburst Interval, Shafer Lab (AID 2284046);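 note: well-mean interburst interval of bursting electrodes as AUC over four recording days; curve fitted for decrease in interburst interval relative to DMSO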
Procedure, shortened: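 Primary rat cortical neurons on PEI-coated 48-well MEA plates (laminin added with cells at plating) (16 electrodes/well), exposed from plating day 0 with renewal at DIV 5 and 9. Mean inter-burst interval averaged over bursting electrodes, AUC across days 5, 7, 9, 12; DMSO baseline.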

[8] = CCTE_Shafer_MEA_dev_inter_network_spike_interval_mean: CCTE's Neural Network Formation Assay for Mean Inter-network Spike Interval, Shafer Lab (AID 2284047)
Procedure, shortened: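 Mean time between consecutive network-spike peaks, recorded extracellularly (adaptive spike detection) on DIV 5, 7, 9 and 12, summarized as trapezoidal AUC. Rat cortical cultures on MEAs dosed continuously days 0–12, re-dosed at feeds; loss-of-signal fit relative to DMSO.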

[9] = CCTE_Shafer_MEA_dev_network_spike_number: CCTE's Neural Network Formation Assay for Number of Network Spikes, Shafer Lab (AID 2284048);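 note: synchronized bursts across electrodes counted on days 5 7 9 12 and integrated as AUC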;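 for AC50: fit as a loss of signal meaning fewer network spikes than DMSO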
Procedure, shortened: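 Primary rat cortical neurons were seeded at 1.5 x 10^5 cells/well on PEI-coated 16-electrode MEA wells with laminin, exposed from plating day 0, compound renewed at DIV 5 and 9. Network spikes were recorded on days 5, 7, 9, 12 and summarized as trapezoidal AUC versus DMSO.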

[10] = CCTE_Shafer_MEA_dev_spike_duration_mean: CCTE's Neural Network Formation Assay for Mean Spike Duration, Shafer Lab (AID 2284051);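 note: mean network spike duration pooled as area under curve over DIV 5 to 12 recordings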;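 for AC50: potency for a decrease in mean network spike duration versus DMSO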
Procedure, shortened: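 Spontaneous activity was recorded on days 5, 7, 9 and 12 from rat cortical cultures grown on microelectrode arrays and dosed continuously from day 0, with media and compound renewed after the DIV 5 and 9 recordings. Network-spike duration was collapsed by area under the curve.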

[11] = CCTE_Shafer_MEA_dev_network_spike_duration_std: CCTE's Neural Network Formation Assay for Standard Deviation of Network Spike Duration, Shafer Lab (AID 2284052);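 note: hits are decreases in network spike duration SD versus DMSO vehicle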
Procedure, shortened: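 Network spike duration variability was collapsed across recordings on days 5, 7, 9 and 12 by trapezoidal area-under-curve and fitted downward against DMSO. Cultures were rat cortical neurons on PEI-coated MEA plates, dosed continuously from plating, refed with compound DIV 5/9.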

[12] = CCTE_Shafer_MEA_dev_per_network_spike_spike_number_mean: CCTE's Neural Network Formation Assay for Mean Number of Spikes in a Network Spike, Shafer Lab (AID 2284053);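 for AC50: fitted as decrease in spikes per network spike relative to DMSO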
Procedure, shortened: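 Mean spike count within each network spike, taken in a 0.05 s window at its peak, was recorded on days 5, 7, 9 and 12 and integrated as trapezoidal area under the curve. Rat cortical cultures on MEA plates received continuous compound from day 0, refreshed at medium changes on DIV 5 and 9.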

[13] = CCTE_Shafer_MEA_dev_per_network_spike_spike_percent: CCTE's Neural Network Formation Assay for Percent of Spikes in a Network Spike, Shafer Lab (AID 2284054)
Procedure, shortened: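 Primary rat cortical neurons on 16-electrode MEA wells (PEI-coated, laminin at plating), exposed from day 0 with renewal at DIV 5 and 9; spikes within 0.05 s of network-spike peaks over total spikes, AUC across days 5, 7, 9, 12.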

[14] = CCTE_Shafer_MEA_dev_LDH: CCTE's Lactate Dehydrogenase Assay for Cytotoxicity in the Neural Network Formation Assay, Shafer Lab (AID 2284068; active = hit-call score of the fitted dose curve at least 0.9, where 1 is the maximum;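 note: exposure for twelve days from plating with re-dosing on DIV 5 and 9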)
Procedure, shortened: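 Primary rat cortical neurons were cultured on PEI-coated MEA plates and exposed from plating through day 12, with compound renewed at medium changes on DIV 5 and 9. LDH activity was read spectrophotometrically; loss of signal versus DMSO indicates reduced viability.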

[15] = CCTE_Shafer_MEA_acute_AB: CCTE's Alamar Blue Assay for Cytotoxicity in the Neural Acute Assay, Shafer Lab (AID 2284069; active = hit-call score of the fitted dose curve at least 0.9, where 1 is the maximum;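 note: active compounds lower the viability signal compared with DMSO wells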)
Procedure, shortened: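 Resazurin reduction (CellTiter Blue, 1:6 in fresh medium) read at ex 544/em 590 nm marks viability loss relative to DMSO. Cells: primary rat cortical neuron networks on microelectrode arrays, treated after baseline recording at 13 or 15 days in vitro.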

[16] = CCTE_Shafer_MEA_dev_AB: CCTE's Alamar Blue Assay for Cytotoxicity in the Neural Network Formation Assay, Shafer Lab (AID 2284083; active = hit-call score of the fitted dose curve at least 0.9, where 1 is the maximum;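 note: resazurin reduction fluorescence as viability of cultured neurons; twelve days of exposure from plating with re-dosing on DIV 5 and 9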)
Procedure, shortened: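 Resazurin fluorescence, relative to DMSO, gauges viability after twelve days of exposure that began at plating of rat cortical neurons (1.5 x 10^5 cells/well, 48-well MEA); treatment renewed with full medium exchange on DIV 5 and 9.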

DIO2 (gene 1734) = assay: CCTE_GLTED_hDIO2: CCTE's human Deiodinase 2 (DIO2) Inhibition Assay, Great Lakes Toxicology and Ecology Division (GLTED) Lab (AID 2284050; active = hit-call score of the fitted dose curve at least 0.9, where 1 is the maximum)
Procedure, shortened: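 In this cell-free test, chemicals are exposed to human deiodinase type 2 for 3 hours. Released iodide is determined spectrophotometrically via the Sandell-Kolthoff method, and signal loss relative to DMSO is fitted.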

DIO3 (gene 1735) = assay: CCTE_GLTED_hDIO3: CCTE's human Deiodinase 3 (DIO3) Inhibition Assay, Great Lakes Toxicology and Ecology Division (GLTED) Lab (AID 2284055; active = hit-call score of the fitted dose curve at least 0.9, where 1 is the maximum;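 note: potency is for inhibition seen as loss of released iodide signal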)
Procedure, shortened: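 Enzyme activity is tracked as iodide release from substrate by recombinant human DIO3 over 3 h with chemical present. A second Sandell-Kolthoff step converts iodide to an absorbance signal, fitted relative to DMSO.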

Measured: AC50

Estrogen receptor (Homo sapiens), sequence (P03372 whole entry, looked up): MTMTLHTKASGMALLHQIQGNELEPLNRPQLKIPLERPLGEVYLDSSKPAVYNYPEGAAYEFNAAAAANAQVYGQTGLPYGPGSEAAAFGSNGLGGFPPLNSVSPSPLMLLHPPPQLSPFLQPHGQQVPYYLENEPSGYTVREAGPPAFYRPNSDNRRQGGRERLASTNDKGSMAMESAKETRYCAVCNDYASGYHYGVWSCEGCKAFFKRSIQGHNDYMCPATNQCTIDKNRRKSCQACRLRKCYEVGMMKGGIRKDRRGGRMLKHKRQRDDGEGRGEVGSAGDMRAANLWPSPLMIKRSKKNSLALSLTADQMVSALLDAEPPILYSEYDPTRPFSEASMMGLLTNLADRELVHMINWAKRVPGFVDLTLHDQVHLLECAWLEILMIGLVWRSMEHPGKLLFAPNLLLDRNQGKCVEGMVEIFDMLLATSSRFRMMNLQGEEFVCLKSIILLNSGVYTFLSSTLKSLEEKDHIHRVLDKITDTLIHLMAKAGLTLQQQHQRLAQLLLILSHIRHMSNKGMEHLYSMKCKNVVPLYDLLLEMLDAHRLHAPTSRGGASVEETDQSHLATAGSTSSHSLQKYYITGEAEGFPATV

O=C(O)COc1nc(Cl)c(Cl)cc1Cl
inactive: [1] | [2]

CCON=C(CC)C1=C(O)CC(c2c(C)cc(C)cc2C)CC1=O (configuration not stated)
inactive: [2]

COc1cnc(OC)n2nc(NS(=O)(=O)c3c(OCC(F)F)cccc3C(F)(F)F)nc12
inactive: [3]
active: [1] 13.7 µM | [2] 28 µM

Cc1c(F)c(F)c(COC(=O)C2C(/C=C(\Cl)C(F)(F)F)C2(C)C)c(F)c1F (configuration not stated)
active: [4] 716 nM | [5] 2.72 µM | [9] 311 nM | [10] 2.15 µM | [11] 0.893 µM | [12] 1.98 µM | [13] 1.45 µM | [14] 18 µM | [16] 17.4 µM
inactive: [1] | [3] | [2] | [6] | [7] | [8] | [15]

CCCCNC(=O)OCC#CI
inactive: [2] | [8] | [15]
active: [3] 124 µM | [4] 3.94 µM and 1.33 µM | [5] 3.82 µM and 1.48 µM | [6] 7.65 µM and 1.63 µM | [7] 3.24 µM and 2.21 µM | [9] 2.92 µM and 1.21 µM | [10] 3.81 µM and 1.12 µM | [11] 2.46 µM and 1.09 µM | [12] 2.76 µM and 1.55 µM | [13] 2.91 µM and 1.17 µM | [14] 3.84 µM and 1.13 µM | [16] 3.1 µM and 1.55 µM

CCOc1cc(Oc2ccc(C(F)(F)F)cc2Cl)ccc1[N+](=O)[O-]
active: [4] 9620 nM | [5] 5.27 µM | [6] 11.4 µM | [7] 4.76 µM | [9] 6090 nM | [10] 4.18 µM | [11] 1.13 µM | [12] 4.48 µM | [13] 13.2 µM | [14] 17.7 µM | [16] 30 µM
inactive: [3] | [2] | [8]

Oc1ccccc1-c1ccccc1
active: DIO2 (gene 1734) 38.2 µM | DIO3 (gene 1735) 89.4 µM
inactive: [1] | [3] | [2]

CCCCC(CC)COC(=O)c1ccccc1C(=O)OCC(CC)CCCC (configuration not stated)
inactive: [4] | [5] | [6] | [7] | [8] | [9] | [10] | [11] | [12] | [13] | [14] | [16]
active: [4] 2.98 µM and 6.34 µM | [5] 7.91 µM and 6.07 µM | [6] 9.06 µM | [7] 12.6 µM | [9] 2.32 µM and 12.8 µM | [10] 9.35 µM and 4.75 µM | [11] 3.05 µM | [12] 6.42 µM and 4.63 µM | [13] 7.71 µM and 22.4 µM | [14] 11.3 µM | [16] 12.4 µM

CC(Oc1ccc(Cl)cc1Cl)C(=O)O (configuration not stated)
inactive: [1] | [2] | [15]
